# Reference: PubChem BioAssay (NCI)
# The panel holds about 83,000 compounds, 20% with a hit somewhere; the sample as a whole holds those more often.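 The endpoint reported here, percent growth, reads 100 for growth as untreated, 0 for no net growth and -100 for all cells dead.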 A number with no mark means an inactive call. Activity calls are given as the source filed them.
# Tested on: KM12 colon
# Assay: NCI-60 one-dose screen, 48 h (100 = growth as untreated, 0 = no growth, -100 = all killed)
# Settings: 10 µM unless noted
# Method: Growth inhibition of the KM12 human tumor cell line is measured as a screen for anti-cancer activity. Cells are grown in 96 well plates and exposed to the test compound for 48 hours. Compounds are tested at a single concentration, which is 10^-5 M for most compounds. The reported endpoint is percent growth (GI% or GIPRCNT), where numbers from 0 - 100% represent growth inhibition, and numbers from -100% - 0 represent cell death. For example, a value of 40 represents 60% growth inhibition. A value of 0 means no net growth occurred over the course of the experiment. A value of -40 indicates 40% of cells at the beginning of the experiment died by the end of the experiment. A value of -100 means all cells are dead at the end of the experiment.
# NCI-60 Human Tumor Cell Lines Screen was performed using the standard one-dose NCI protocol, which is described in more detail at https://dtp.cancer.gov/discovery_development/nci-60/default.htm.
# Compounds with GIPRCNT values below 10 were considered active. Activity score was based on GIPRCNT using the following formula: […]
# Score is 0 for GIPRCNT values of 100 or above, 50 for GIPRCNT values of 0, and 100 for GIPRCNT values of -100.
row,Structure (SMILES),growth
1,O=C(N/N=C/c1ccc([N+](=O)[O-])o1)c1[nH]c2ccc(Br)cc2c1-c1ccccc1,15.3%
2,CC(C)(O)c1cncc(-c2ccc3ncnc(N4CCc5cc(F)c(Cl)cc54)c3c2)c1,35.1%
3,O=c1[nH]c2ccc(Cl)cc2cc1CSc1ccccc1Nc1nccc(-c2ccc(Cl)cc2)n1,92%
4,O=C1[C@H]2Cc3c([nH]c4ccccc34)[C@@H](c3ccc(Br)cc3)N2C(=O)CN1C1CCN(Cc2ccccc2)CC1,36.7%
5,Clc1ccc2c(NCCCn3ccnc3)c3oc4ccccc4c3nc2c1,30.1%
6,OC1CCN(CCCOc2c3ccccc3nc3c2oc2ccc(Cl)cc23)CC1,1.06% (active)
7,N#Cc1ccc(/C=N/NC(=O)c2[nH]c3ccc(Br)cc3c2-c2ccccc2)s1,11%
8,CN(C)CCCOc1c2ccc(Cl)cc2nc2c1oc1ccccc12,0.963% (active)
9,COc1ccc2[nH]cc(-c3cc(N)n4nc(-c5c[nH]c6ccc(OC)cc56)cc4n3)c2c1,-37.8% (active)
10,CC1=C(C)C(=O)C(Nc2cccc(C(F)(F)F)c2)=C(Cl)C1=O,67.2%
11,Cc1sc2c(c1C)c(=O)nc1c(-c3nc(-c4ccc(F)cc4)no3)n[nH]n12,106%
12,COc1ccc([C@@H]2c3[nH]c4ccccc4c3CC3C(=O)N(C4CCN(Cc5c(F)cccc5F)CC4)CC(=O)N32)c(OC)c1 (stereo not given in full),58.1% [5.26 µM]
13,Clc1ccc2c(NCCCN3CCOCC3)c3oc4ccccc4c3nc2c1,32%
14,N/C(=N\c1nc2c(Cl)cc(Cl)cc2s1)C(Cl)(Cl)Cl,1.36% (active)
15,Cc1cc(C(NC(=O)CCCCCNc2cccc3c2C(=O)N(C2CCC(=O)NC2=O)C3=O)c2cccnc2)c(O)c2ncccc12 (stereo not given),17.6%
16,O=C(N/N=C/c1ccc[nH]1)c1[nH]c2ccc(Br)cc2c1-c1ccccc1,10.4%
17,Cc1nc(-c2cc3ccccc3oc2=O)ccc1C(=O)/C=C/c1ccc(N2CCOCC2)cc1,68.9%
18,OC1CCN(CCCOc2c3ccc(Cl)cc3nc3c2oc2ccc(Cl)cc23)CC1,-74.3% (active)
19,c1ccc(CNc2ncnc3ccc(-c4cnc5[nH]ncc5c4)cc23)cc1,84.9%
20,O=C(N/N=C/c1ccc([N+](=O)[O-])s1)c1[nH]c2ccc(Br)cc2c1-c1ccccc1,12.8%

row,Structure (SMILES),growth
1,Cc1[nH]nc2ncc(C#Cc3cncc(C(=O)Nc4ccc(CN5CCN(C)CC5)c(C(F)(F)F)c4)c3)cc12,8.98% (active)
2,Cc1ccc(CNS(=O)(=O)/N=C2\NC(=O)NC2=C(Cl)Cl)cc1,24%
3,Cc1c(Nc2nnc(SCC(=O)Nc3sc4c(c3C#N)CCCC4)s2)c(=O)n(-c2ccccc2)n1C,98%
4,Nc1cc(-c2c[nH]c3ccc(F)cc23)nc2cc(-c3c[nH]c4ccc(F)cc34)nn12,40.6%
5,C=CCn1c(SCC(=O)c2ccc(Br)cc2)nnc1-c1c[nH]c2ccccc12,102%
6,Clc1ccc2oc3c(NCCCn4ccnc4)c4ccccc4nc3c2c1,30.9%
7,CC(=O)Oc1ccccc1C(=O)Nc1ccc(C(=O)/C=C/c2cccs2)cc1,102%
8,CCOC(=O)c1c(NC(=O)c2cccc(C(F)(F)F)c2)sc2cc(O)ccc12,95.5%
9,COc1cc(-c2nc3ccc(-c4nnc(SCC(=O)Nc5ccc(C(=O)/C=C/c6ccc(Cl)cc6)cc5)o4)cc3[nH]2)cc(OC)c1OC,90.9%
10,COc1ccc(C(=O)/C=C/c2ccc(OCc3ccc(C)cc3)c(OC)c2)cc1OC,51.5%
11,COc1cc(/C=C/C(=O)c2ccc(C(F)(F)F)cc2)ccc1Oc1nc(NCCO)nc(N2CCOCC2)n1,62.4%
12,COc1cccc(OC)c1-c1nnn(C)c1C(=S)N1CCN(c2ccc([N+](=O)[O-])cc2Cl)CC1,108%
13,Nc1c(C(=O)Nc2ccc(Cl)cc2)sc2nc(-c3cnccn3)cc(-c3cccs3)c12,80.2%
14,NS(=O)(=O)c1ccc(Nc2nc(SCC(=O)c3ccc(Cl)cc3)nc3ccccc23)cc1,87%
15,NS(=O)(=O)c1cccc(Nc2nc(SCC(=O)c3ccc([N+](=O)[O-])cc3)nc3ccccc23)c1,38.4%
16,Cc1cccc(/C=C/c2nn3c(-c4ccco4)nnc3s2)c1,105%
17,CN(C)c1ccc(/C=c2\sc3nc4ccccc4n3c2=O)cc1,104%
18,N/C(=N\c1nc2c(Br)cccc2s1)C(Br)Br,3.67% (active)
19,CCN(CC)c1ccc(C=O)c(OCc2cn(CC(=O)Nc3ccc(Cl)cc3)nn2)c1,70.4%
20,O=C(CCN1C(=O)/C(=C/c2ccccc2)SC1=S)N1CCOCC1,84.3%
